Results with a measured potency or affinity are listed apart. Inconclusive results are not listed. Calls of active or inactive are those of the source.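 The calls were made as follows: active = compound whose half-maximal dose for viability loss stays within twice the top tested dose at all three treatment times; inconclusive = treatment times disagree in their calls; inactive = inactive at every treatment time.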
Test: cytotoxicity in SNB-19 CNS tumor cells – cell-based, Alamar Blue fluorescence, 8/24/48 h, dry powder, HRAS target identification, dose response (AID 720600)

| Compound | outcome |
| --- | --- |
| CCC(=O)N(c1ccc(OC)c(Cl)c1)C(C(=O)NCCc1ccccc1)c1cccs1 (configuration not stated) | inactive |
| Cc1onc(C(=O)N2CCN(C(c3ccncc3)c3ccncc3)CC2)c1[N+](=O)[O-] | inactive |

From PubChem BioAssay AID720600 (Broad Institute, 2013)
